Experimental data taken from PubChem BioAssay AID504617 (Sanford-Burnham Center for Chemical Genomics, 2011).
Some of the results follow.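 How the source made its calls: active means mean activity change at or below -40%, meaning activation of 40% or more, at 20 µM; inactive means the rest.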

Molecular target: Apoptotic protease-activating factor 1 (Homo sapiens) (UniProt O14727)
Assay: Apaf-1 activators, single-dose retest, confirmation, biochemical, fluorescence, DEVD-Rh110, 20 µM (AID 504617)
Conditions: reconstituted apoptosome caspase-3 activity, at 20 µM, stronger effect = lower value

Sequence of Apoptotic protease-activating factor 1 (Homo sapiens) (O14727 whole entry, looked up): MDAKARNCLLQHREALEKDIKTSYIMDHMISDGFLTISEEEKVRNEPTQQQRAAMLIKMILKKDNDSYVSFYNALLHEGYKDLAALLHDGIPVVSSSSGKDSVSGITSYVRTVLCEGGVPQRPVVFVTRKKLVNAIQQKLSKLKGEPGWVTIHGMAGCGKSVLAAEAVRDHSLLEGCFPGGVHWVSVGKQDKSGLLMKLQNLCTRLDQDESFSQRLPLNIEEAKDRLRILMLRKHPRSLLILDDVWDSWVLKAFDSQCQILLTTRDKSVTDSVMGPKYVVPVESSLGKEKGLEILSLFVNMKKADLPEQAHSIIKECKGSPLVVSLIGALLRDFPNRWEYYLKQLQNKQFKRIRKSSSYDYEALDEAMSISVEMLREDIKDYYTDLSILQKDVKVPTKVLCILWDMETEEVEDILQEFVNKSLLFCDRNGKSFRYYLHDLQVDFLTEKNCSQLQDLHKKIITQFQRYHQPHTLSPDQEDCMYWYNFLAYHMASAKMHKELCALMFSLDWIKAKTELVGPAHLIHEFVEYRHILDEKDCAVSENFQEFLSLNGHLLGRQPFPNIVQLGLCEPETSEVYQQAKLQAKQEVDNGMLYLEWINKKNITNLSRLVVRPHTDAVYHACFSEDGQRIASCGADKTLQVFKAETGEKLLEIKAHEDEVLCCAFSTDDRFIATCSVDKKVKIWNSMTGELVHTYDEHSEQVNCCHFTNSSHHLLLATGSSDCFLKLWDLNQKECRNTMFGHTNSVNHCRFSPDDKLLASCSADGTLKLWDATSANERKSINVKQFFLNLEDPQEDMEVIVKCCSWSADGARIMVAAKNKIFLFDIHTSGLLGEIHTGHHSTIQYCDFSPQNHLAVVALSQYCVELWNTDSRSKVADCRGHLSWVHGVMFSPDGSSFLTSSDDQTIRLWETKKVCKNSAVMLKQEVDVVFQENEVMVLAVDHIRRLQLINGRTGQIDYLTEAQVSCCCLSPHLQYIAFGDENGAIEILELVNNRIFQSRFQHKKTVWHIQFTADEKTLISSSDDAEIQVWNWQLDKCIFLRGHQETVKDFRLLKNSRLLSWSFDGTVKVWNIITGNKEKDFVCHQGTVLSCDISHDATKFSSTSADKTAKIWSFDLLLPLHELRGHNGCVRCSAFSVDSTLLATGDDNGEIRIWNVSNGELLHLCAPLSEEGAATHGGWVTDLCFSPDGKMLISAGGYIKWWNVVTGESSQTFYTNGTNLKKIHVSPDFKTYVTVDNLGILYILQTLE

Activity change, negative = activation, inactive:
COc1ccc(C2CC(c3ccccc3)Nc3ncnn32)cc1 (configuration not stated) 8.21%
CC(C)OCCCNC(=S)N1CCC(C(=O)c2ccc3c(c2)OCCO3)CC1 17.5%
O=c1[nH]c2c(c(=O)n1Cc1ccccc1)CCC2 11%
O=C(Nc1cccc(-c2nc3ccccc3[nH]2)c1)c1ccc(C(=O)Nc2cccc(-c3nc4ccccc4[nH]3)c2)cc1 -23.1%
COc1cc(C(=O)NCc2nnc(SCC(=O)Nc3nc4ccc(C)cc4s3)o2)cc(OC)c1OC 8.22%
CCOCCCNC(=O)c1c[nH]c2cc(C)ccc2c1=O 13.4%
CN(C)S(=O)(=O)c1ccc(C(=O)NCCN=C2NS(=O)(=O)c3ccccc32)cc1 4.07%
